BAZ2B block: inhibitors of human BAZ2B bromodomain; Q9UIF8; AlphaScreen BAZ2B-H3K14Ac peptide displacement; Potency, µM (highest dose often 114 µM), for the others: top-dose activity change, negative = inhibition, most hits filed as inhibitors; 360,000 tested, 4.4% active; AID 504333; also: potency is read from the fitted curve at half-maximal effect; % is scaled to controls: 0 for no effect and ±100 for the full control effect; nearly all actives have a fitted effect of over 60% in size
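Multi-concentration screen (max 110 uM) measuring displacement of acetylated histone H3 peptide from BAZ2B by AlphaScreen, using 50 nM protein, 50 nM peptide and 10 ug/mL streptavidin donor plus Ni-chelate acceptor beads.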
HP1b chromo inh: HP1-beta chromodomain-methylated histone interaction inhibition. P83916. AlphaScreen HP1-beta / biotin-H3K9me3 peptide binding. Potency, µM (highest dose often 114 µM), inactives show top-dose activity change, negative = inhibition, hits mostly inhibitors. 390,000 tested, 0.56% active; also: potency is read from the fitted curve at half-maximal effect; nearly all actives have a fitted effect of over 70% in size
Target sequence (P83916 whole entry, looked up): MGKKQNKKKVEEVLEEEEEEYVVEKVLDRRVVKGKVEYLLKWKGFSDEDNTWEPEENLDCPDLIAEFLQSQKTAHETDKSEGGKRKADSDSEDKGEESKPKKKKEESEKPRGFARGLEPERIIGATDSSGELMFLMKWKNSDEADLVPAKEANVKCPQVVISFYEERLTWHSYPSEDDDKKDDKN
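AlphaScreen: HP1-beta (50 nM) preformed 30 min with biotin-H3(1-18)K9me3 peptide (50 nM) in PBS pH 7.4, 0.01% Tween-20. Compound added for 30 min at RT, then streptavidin donor/nickel chelate acceptor beads (10 ug/mL) for 30 min.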
JMJD2A Tudor: blocks the human JMJD2A Tudor domain; AlphaScreen JMJD2A-Tudor / H3K4me3 peptide binding; 390,000 tested, 4.4% active; O75164; AID 504339; Potency, µM (doses to about 114 µM), without a hit: top-dose activity change, negative = inhibition, hits mostly inhibitors; also: potency is read from the fitted curve at half-maximal effect; % is scaled to controls: 0 for no effect and ±100 for the full control effect; nearly all actives have a fitted effect of over 50% in size
Six1-Eya2 blk: Six1/Eya2 interaction inhibition. AlphaScreen GST-Six1/His-Eya2 binding, biochemical; active compounds read low. 360,000 tested, 0.56% active. activity change, % (test concentration not listed). Q15475+O00167; in the data active = activity change below about -65%; inconclusive = mostly about -30% to -63%; also: % is scaled to controls: 0 for no effect and ±100 for the full control effect
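AlphaScreen luminescence read after one hour at 37 °C in darkness. Pin-transferred compounds met GST-Six1 and His-Eya2 protein (5X stock 250 nM/500 nM) plus glutathione donor and Ni-chelate acceptor beads (5X, 50 ug/mL).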
CtBP-E1A blk: CtBP/E1A binding inhibition; AlphaScreen GST-E1A/His-CtBP binding, 1536-well; active compounds read low; activity change, % (test concentration not listed); 340,000 tested, 0.49% active; AID 651724; in the data active = activity change below about -65%; inconclusive = mostly about -30% to -63%; also: % is scaled to controls: 0 for no effect and ±100 for the full control effect
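Homogeneous bead-based format: GST-tagged E1A captured on glutathione donor beads, His-tagged CtBP on nickel acceptor beads; compounds precede bead addition by 2 h at 37 °C.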
G9a inh: blocks human histone lysine methyltransferase G9a. Q96KQ7. G9a H3K9 monomethylation, AlphaScreen, 2 h. Potency, µM (highest dose often 102 µM), for inactives: top-dose activity, negative = inhibition, usual class: inhibitors. 350,000 tested, 8.8% active. AID 504332; also: potency is read from the fitted curve at half-maximal effect; % is scaled to controls: 0 for no effect and ±100 for the full control effect; nearly all actives have a fitted effect of over 75% in size
Target sequence (Q96KQ7 913-1193 limits assumed): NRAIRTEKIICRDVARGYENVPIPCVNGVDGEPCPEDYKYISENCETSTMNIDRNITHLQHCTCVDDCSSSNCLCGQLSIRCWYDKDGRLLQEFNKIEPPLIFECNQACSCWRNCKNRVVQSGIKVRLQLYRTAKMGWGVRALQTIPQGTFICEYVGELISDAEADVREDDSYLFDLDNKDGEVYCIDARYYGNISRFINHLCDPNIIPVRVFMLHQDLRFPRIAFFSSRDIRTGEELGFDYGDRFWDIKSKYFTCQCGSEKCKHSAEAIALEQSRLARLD
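Enzyme 20 nM + cpd, 15 min RT; add b-H3K9 pep 500 nM / SAM 20 uM; 2 h RT; anti-H3K9me1 Ab 0.5 ug/mL + SA donor / anti-rabbit acceptor beads 20 ug/mL each, 10 min; AlphaScreen read.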
Active calls of the source: *; [ ] = remark or other dose. This is a sample that favours compounds with a hit; in the whole collection about 10% have one here. Unless noted, calls follow the shape of the dose curve; as a rule, active = well fitted inhibition curve with a large enough effect; inconclusive = small, poorly fitted or top-dose-only effect; inactive = no such curve, though single readings can be large or run the other way.

Results for Cc1[nH]n(-c2ccc(Br)cc2)c(=O)c1C=Nc1ccc(S(=O)(=O)Nc2nccs2)cc1 ?
BAZ2B block: inconclusive; HP1b chromo inh: 19.4%; JMJD2A Tudor: inconclusive; Six1-Eya2 blk: -29.4; CtBP-E1A blk: inconclusive; G9a inh: 24.5%

How did COc1ccc(CC(=O)NCC(c2ccc(N(C)C)cc2)N2CCOCC2)cc1 (centres undefined) do in these assays?
BAZ2B block: -36.4%; HP1b chromo inh: 16.6%; JMJD2A Tudor: -11.6%; G9a inh: -19.4%[12.7 µM]

What do the screens show for `O=C(O)c1nccnc1C(=O)Nc1ccc(Oc2c(Cl)cccc2Cl)nc1`?
BAZ2B block: inconclusive; HP1b chromo inh: 14.2%; JMJD2A Tudor: -22.9%; Six1-Eya2 blk: 3.4; CtBP-E1A blk: 3.0

How did COc1ccc(/C=C(\NC(=O)c2ccccc2)C(=O)NCc2cccnc2)cc1 do in these assays?
BAZ2B block: 18.9%; HP1b chromo inh: 14.5%; JMJD2A Tudor: -7.1%; Six1-Eya2 blk: 1.5; CtBP-E1A blk: 10.0; G9a inh: -12.3%

Results for Cc1cc(C)c(OCCOCCN(C)C)c(Br)c1 ?
BAZ2B block: inconclusive; HP1b chromo inh: inconclusive; JMJD2A Tudor: 25.1µM*; Six1-Eya2 blk: 5.0; CtBP-E1A blk: 0.9; G9a inh: 10µM*

Results for CCc1ccc(CN(C)CC(=O)Nc2ccccc2[N+](=O)[O-])cc1 ?
BAZ2B block: inconclusive; HP1b chromo inh: -23.8%; JMJD2A Tudor: inconclusive; Six1-Eya2 blk: -25.7; CtBP-E1A blk: -25.4; G9a inh: 79.4µM*

What do the screens show for `Cc1ccc(NC(=O)Cn2cc(S(=O)(=O)NC(C)C)c(S(=O)(=O)NC(C)C)c2)cc1Cl`?
BAZ2B block: 1.9%[57.1 µM]; HP1b chromo inh: 22.1%; JMJD2A Tudor: -9.7%; G9a inh: -9.8%[59 µM]

What do the screens show for `O=C(CSc1ccc(-c2ccccn2)nn1)N1CCCc2ccccc21`?
BAZ2B block: 8.91µM*; HP1b chromo inh: 13.9%; JMJD2A Tudor: 7.94µM*; Six1-Eya2 blk: -80.4*; CtBP-E1A blk: -66.2*; G9a inh: inconclusive

How did COc1ccccc1CCC(=O)OCC(=O)c1c(N)n(CC(C)C)c(=O)n(C)c1=O do in these assays?
BAZ2B block: inconclusive; HP1b chromo inh: 26.8%; JMJD2A Tudor: -10.1%; Six1-Eya2 blk: -2.3; CtBP-E1A blk: 6.4; G9a inh: -40.1%[0.501 µM]

What do the screens show for `CN(C)c1ccc(CNS(=O)(=O)c2ccc3c(c2)NC(=O)CS3)cc1`?
BAZ2B block: inconclusive; HP1b chromo inh: -3.6%; JMJD2A Tudor: inconclusive; Six1-Eya2 blk: -11.3; CtBP-E1A blk: -21.0; G9a inh: 50.1µM*

How did C/C(CC1(O)/C(=N/O)CCc2nonc21)=N\O (centres undefined) do in these assays?
BAZ2B block: 3.9%; HP1b chromo inh: 14.6%; JMJD2A Tudor: 15.8µM*; Six1-Eya2 blk: 3.2; CtBP-E1A blk: -0.3; G9a inh: 39.8µM*

What do the screens show for `COc1cc(OC)cc(-c2sc3ccc(OC)cc3c2C#CCCO)c1`?
BAZ2B block: inconclusive; HP1b chromo inh: 43.1%; JMJD2A Tudor: -29.6%; Six1-Eya2 blk: -1.3; CtBP-E1A blk: 4.4; G9a inh: -2.2%[0.501 µM]

Results for O=C(CNCC1CCCCC1)Nc1ccc(OC(F)(F)F)cc1 ?
BAZ2B block: 50.1µM*; HP1b chromo inh: -25.0%; JMJD2A Tudor: 3.55µM*; Six1-Eya2 blk: 7.6; CtBP-E1A blk: -0.6; G9a inh: 8.91µM*

What do the screens show for `COCc1nc2ccccc2n1CCOc1cccc(C)c1`?
BAZ2B block: 8.7%; HP1b chromo inh: 10.7%; JMJD2A Tudor: -9.6%; G9a inh: 10.9%[59 µM]

What do the screens show for `Cc1cc2cc(CNC(=O)c3ccc(C)c([N+](=O)[O-])c3)ccc2[nH]1`?
BAZ2B block: inconclusive; HP1b chromo inh: -11.5%; JMJD2A Tudor: inconclusive; Six1-Eya2 blk: 22.9; CtBP-E1A blk: -10.3; G9a inh: 56.2µM*

Results for Cc1[nH]c2c(ccc3ccccc32)c1C1C(CCN)C1(C)C (centres undefined) ?
BAZ2B block: 56.2µM*; HP1b chromo inh: -7.0%; JMJD2A Tudor: 56.2µM*; Six1-Eya2 blk: inconclusive; CtBP-E1A blk: -24.6; G9a inh: -43.6%[59 µM]

What do the screens show for `O=C1N(Cc2cccnc2)C[C@@H]2C[C@@H](c3ccc(-c4ccccc4)cc3)N3CCC[C@@]123`?
BAZ2B block: -29.8%; HP1b chromo inh: 18.2%; JMJD2A Tudor: -22.3%; Six1-Eya2 blk: -8.4; CtBP-E1A blk: -5.5; G9a inh: 50.1µM*
